# Compounds without any hit were thinned out: in the full panel of roughly 83,000, 20% have a hit.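 The endpoint reported here, percent growth, reads 100 for growth as untreated, 0 for no net growth and -100 for all cells dead.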 Unmarked numbers belong to inactive results. Calls of active or inactive are those of the source. Rule for the calls: active = growth percent below 10; inactive = the rest.
# What was measured:
# Assay in all cases: NCI-60 one-dose screen, 48 h (100 = growth as untreated, 0 = no growth, -100 = all killed)
# Settings in all cases: 10 µM unless noted
# NCI-H23 lung = test system: NCI-H23 lung
# NCI-H226 lung = test system: NCI-H226 lung
# NCI-H322M lung = test system: NCI-H322M lung
# HOP-62 NSCLC = test system: HOP-62 NSCLC
# NCI-H460 lung = test system: NCI-H460 lung
# HOP-92 NSCLC = test system: HOP-92 NSCLC
# NCI-H522 lung = test system: NCI-H522 lung
# A549/ATCC NSCLC = test system: A549/ATCC NSCLC
# 786-0 renal = test system: 786-0 renal
# COLO 205 colon = test system: COLO 205 colon
# DU-145 prostate = test system: DU-145 prostate
# MALME-3M melanoma = test system: MALME-3M melanoma
# MDA-MB-231 breast = test system: MDA-MB-231 breast
# RXF 393 renal = test system: RXF 393 renal
# SF-268 CNS = test system: SF-268 CNS
# SF-295 CNS = test system: SF-295 CNS
# SF-539 CNS = test system: SF-539 CNS
# UACC-257 melanoma = test system: UACC-257 melanoma
# M14 melanoma = test system: M14 melanoma
# K-562 leukemia = test system: K-562 leukemia
Compound,growth (NCI-H23 lung),growth (NCI-H226 lung),growth (NCI-H322M lung),growth (HOP-62 NSCLC),growth (NCI-H460 lung),growth (HOP-92 NSCLC),growth (NCI-H522 lung),growth (A549/ATCC NSCLC),growth (786-0 renal),growth (COLO 205 colon),growth (DU-145 prostate),growth (MALME-3M melanoma),growth (MDA-MB-231 breast),growth (RXF 393 renal),growth (SF-268 CNS),growth (SF-295 CNS),growth (SF-539 CNS),growth (UACC-257 melanoma),growth (M14 melanoma),growth (K-562 leukemia)
Cc1cc(C)n(-c2ccc3nnc(-c4ccccc4)n3n2)n1,94.1%,105%,110%,122%,104%,85.2%,74.7%,99.6%,93.9%,115%,92.2%,108%,117%,90.6%,89.6%,103%,102%,135%,129%,
CN(C)c1nc(NCCNS(=O)(=O)c2ccc(C3=Nc4c(N)nc(N)nc4NC(c4ccc(Cl)cc4)C3)cc2)nc(Nc2ccc(F)cc2)n1 (configuration not stated),50.8%,54.7%,66%,80.3%,19.4%,,40.1%,62.7%,24.3%,3.23% (active),64%,14.6%,11.2%,20.1%,43.7%,48.5%,-51.1% (active),42.6%,11.6%,11.8%
COc1cccc(/C=C/C(=O)c2ccc(OC)c(S(N)(=O)=O)c2)c1,15.1%,53.9%,22.2%,21.4%,16.2%,55.9%,-65.1% (active),10.3%,14.6%,-18.4% (active),31.8%,71.2%,49.4%,41.7%,39.5%,34.6%,-11.6% (active),65.8%,41.2%,
O=C(Nc1ccccc1)N1CCN(c2cc(-c3cn(-c4ccccc4)nc3-c3cccc(O)c3)ccn2)CC1,71%,75.4%,104%,80.8%,70%,,74.1%,53.9%,94.6%,45.1%,95.3%,84%,82.4%,90.8%,114%,54.8%,89.5%,97.4%,69.4%,29.5%
Cn1cc(-c2cc3nc(-c4cn(C)c5ncc(Br)cc45)cc(N)n3n2)c2ccccc21,-22.5% (active),-2.09% (active),-20.2% (active),-34.5% (active),-54.6% (active),,-70.6% (active),2.3% (active),-87.7% (active),-81.4% (active),16.1%,-85.2% (active),-64.7% (active),-74% (active),11.8%,-60.2% (active),-90.2% (active),-77.4% (active),-72.6% (active),-30% (active)
Cc1ccc(-c2nnc3ccc(N/N=C/c4ccccc4)nn23)cc1,60.5%,98%,91.4%,88.5%,68.5%,70.5%,105%,93.1%,99%,98.4%,75.9%,95.6%,80.1%,94.3%,57.8%,52.3%,80.8%,103%,67.3%,
COc1ccc(C(=O)/C=C/c2ccccc2Cl)cc1S(N)(=O)=O,117%,106%,102%,124%,103%,102%,102%,112%,104%,106%,117%,93.9%,91.9%,124%,92.1%,89.2%,97.5%,120%,109%,
COc1c(F)ccc(C(=O)Nc2ccc3nc(NC(=O)C4CCCN(S(=O)(=O)c5ccc(Br)c(F)c5)C4)sc3c2)c1F (configuration not stated),87.3%,80.8%,94.5%,105%,84.1%,,81.9%,73.7%,52.7%,81.8%,102%,95.6%,83.5%,-1.15% (active),96.7%,72.5%,64.5%,80.7%,80.7%,62.5%

# — PubChem BioAssay (NCI)
